TEAD-YAP inh – TEAD-YAP interaction inhibition | HEK-TIYL cells, TEAD-Gal4/YAP UAS-luciferase luminescence | inhibition, % at 9.12 µM | actives 1.4% (n = 640,000) | AID 1259422; in the data active = inhibition above about 32%
MITF primary – inhibitors of human MITF | O75030 | AlphaScreen MITF homodimerization, bead proximity signal | inhibition, % at 2.6 µM | actives 0.91% (n = 650,000) | AID 1259374; in the data active = inhibition above about 50%
Target sequence (O75030 whole entry, looked up): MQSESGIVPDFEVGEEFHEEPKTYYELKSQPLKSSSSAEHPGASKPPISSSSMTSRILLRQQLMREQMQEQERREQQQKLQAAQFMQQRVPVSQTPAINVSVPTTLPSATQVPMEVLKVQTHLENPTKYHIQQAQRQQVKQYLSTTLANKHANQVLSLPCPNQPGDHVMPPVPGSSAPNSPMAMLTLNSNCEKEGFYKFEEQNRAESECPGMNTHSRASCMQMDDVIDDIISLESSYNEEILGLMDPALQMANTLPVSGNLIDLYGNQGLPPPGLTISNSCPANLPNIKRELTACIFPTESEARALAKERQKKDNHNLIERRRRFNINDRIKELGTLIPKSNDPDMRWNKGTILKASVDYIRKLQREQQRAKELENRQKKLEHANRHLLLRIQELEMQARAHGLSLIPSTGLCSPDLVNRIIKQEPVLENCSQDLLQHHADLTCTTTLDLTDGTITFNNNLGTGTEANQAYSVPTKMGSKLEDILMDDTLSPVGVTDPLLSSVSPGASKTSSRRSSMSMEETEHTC
GPR151 ag – activators of human GPR151; actives 1% (n = 650,000); activation, % at 11.2 µM; Q8TDV0; PathHunter beta-arrestin GPR151 cells, luminescence; in the data active = activation above about 4.9%
FBW7 activator – human FBW7 E3 ligase activation, primary screen; normalized activity (activation), % at 26.1 µM; actives 0.13% (n = 650,000); AlphaScreen FBW7–phospho-cyclin E peptide binding, activator screen; in the data active = normalized activity above about 1.9%;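 note: purified mutant Fbw7 with reduced substrate affinity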
Hits are given with their value; i = inactive. In the library only some 3.5% were active in any assay of this set; here they are far more common.

SMILES	TEAD-YAP inh	MITF primary	GPR151 ag	FBW7 activator
Nc1c(-c2ccccc2)cnc2c(-c3ccccc3)cnn12	41	i	i	i
Cc1cc(S(=O)(=O)O)c(C(C)C)cc1N	i	i	i	4.1
Cc1nc2cc(-c3ccccc3)nn2c(C)c1CCC(=O)O	51.2	i	i	i
COc1ccc2cnn(-c3nc4ccccc4[nH]3)c(=O)c2c1OC	43.0	i	i	i
CCOC(=O)c1c(NC(=O)c2ccc([N+](=O)[O-])cc2)sc(C(N)=O)c1C	i	i	i	i
Cc1cc(OS(=O)(=O)c2ccccc2[N+](=O)[O-])c(C)cc1CN1CCOCC1	i	i	i	i
Cc1ccc(N=C(NN)c2ccc3ccccc3n2)c(C)c1	i	i	i	i
CCc1ccccc1Nc1nc(-c2ccc(OC)c(OC)c2)cs1	i	i	i	i
Oc1ccc(Br)cc1CN1CCN(Cc2ccncc2)CC1	i	54	i	i
O=c1oc2cc(O)ccc2c2c1CCC2	i	i	i	i
COc1cc(NC(=O)c2ccc(C)cc2)ccc1NC(=O)c1ccco1	i	i	i	i
O=C(Cc1ccc(Cl)cc1)NCC(c1ccsc1)N1CCCC1 (configuration not stated)	i	i	i	i
O=C(OCc1ccccc1)N1CCCN(CCc2ccncc2)CC1	i	i	i	1.9
CSCCC(NC(=O)CCN1C(=O)c2ccccc2C1=O)C(=O)O (configuration not stated)	i	i	i	i
Cc1c(C(=O)NCCC2=CCCCC2)sc2ncn(Cc3ccccc3F)c(=O)c12	i	i	i	i
CCOC(=O)Oc1ccc2c(=O)c(Oc3cc(C)ccc3C)coc2c1	i	i	i	i
Cc1ncn(-c2ccc(Nc3cc(-c4cnn(CCc5ccccc5)c4-c4ccc(F)cc4)ccn3)cc2)n1	34	i	i	i
COCCn1c(C)cc(C2=NNC(=Nc3cccc(C)c3)SC2)c1C	i	i	i	i
COc1cc2c(cc1OC)C(C(=O)N1CCCC(C)C1)C1c3ccccc3CCN1C2=O (configuration not stated)	i	i	i	i
O=C(NCCN1CCOCC1)c1cc(-c2ccc(Cl)cc2)cs1	i	i	i	i
c1ccc(-n2cnc3c(Nc4ccc5c(c4)OCO5)nc(Nc4ccc(-n5ccnc5)cc4)nc32)cc1	43	i	i	i
COc1ccc(SCC(=O)Nc2ccc3sc(C)nc3c2)cc1	i	i	i	i
O=C(O)CCc1ccc(-c2cnn3c(NCc4ccccn4)ccnc23)cc1	i	i	i	i
C/C(=C\c1ccccc1)c1nc2c(=O)n(C)c(=O)nc-2n(C)n1	34.4	i	i	i
CCOc1ccc(NC(=O)CSc2nc3c(c(=O)n2CC)SC(C)C3)cc1 (configuration not stated)	i	i	i	i
SMILES	TEAD-YAP inh	MITF primary	GPR151 ag	FBW7 activator
Cc1ccccc1-c1nsc(SCC(=O)N2CCCc3ccccc32)n1	i	i	i	i
Cc1nc(NCCCO)c2c(-c3cccs3)csc2n1	32	i	i	i
CN(C)c1ccc(/C=C(\C#N)c2nc3ccccc3s2)o1	53	i	i	i
COc1ccc(Cn2c(=S)[nH]c3cc(C(=O)Nc4ccccc4OC)ccc3c2=O)cc1	i	i	i	i
COc1ccc(C2C(C#N)=C(N)Oc3c2sc2ccccc32)cc1[N+](=O)[O-] (configuration not stated)	i	i	i	i
FC(F)(F)c1ccc(-c2cnnc(N3CCSCC3)n2)cc1	i	i	i	i
CCOc1ccccc1C1C=C(c2ccc(OC)cc2)Nc2ncnn21 (configuration not stated)	56	i	i	i
Cc1ccc2[nH]c(=O)c(CN(CCO)S(=O)(=O)c3cccc4nsnc34)cc2c1	48	i	i	i
CC1CN2C(=O)Cc3c(S(=O)(=O)Nc4ccc(F)cc4)ccc(c32)S1 (configuration not stated)	i	i	i	i
O=C(N/N=C/c1ccccc1F)/C(=C/c1ccccc1O)NC(=O)c1ccccc1	89.1	i	i	i
CCOC(=O)c1ccc2c(c1)[C@@H]1C=CC[C@@H]1[C@H](c1ccc(C(=O)O)cc1)N2	i	52.5	i	i
CCOc1ccccc1C(=O)Oc1coc(CSc2nc(C)cs2)cc1=O	i	i	i	i
Cc1ncn(-c2ccc(Nc3cc(-c4nocc4-c4c(C)n[nH]c4C)ccn3)cc2)n1	48	i	i	i
O=C1C=C(Nc2ccc(Cl)cc2)CC(c2ccccc2)C1 (configuration not stated)	33	i	i	i
Nc1ccc2cc(S(=O)(=O)O)cc(O)c2c1	i	77.1	i	i
O=C(O)CCC(=O)n1c(/C=C/c2ccccc2)nc2ccccc21	83	i	i	i
Nn1c(SCc2cc(=O)n3c(n2)sc2ccccc23)nnc1C1CC1	i	i	i	i
